Most compounds without a hit are left out; they make up all but 12% or so of the library.
BAZ2B inh: qHTS Assay for Inhibitors of BAZ2B; Bromodomain adjacent to zinc finger domain protein 2B (Homo sapiens), Q9UIF8; AlphaScreen BAZ2B-H3K14Ac peptide displacement; Potency, µM (series often up to 114 µM), without a hit: top-dose activity change, negative = inhibition, most hits filed as inhibitors; actives 4.4% (n = 360,000); AID 504333, 2011; further: on the % scale 0 is the no-effect control and ±100 the full control effect; nearly all actives have a fitted effect of over 60% in size
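BAZ2B (50 nM) with biotin-H3(5-23)K14Ac peptide (50 nM) in PBS pH 7.4, 0.01% Tween-20, preformed 30 min, then compound 30 min at room temperature; top concentration 110uM. AlphaScreen streptavidin donor/nickel chelate acceptor beads (10 ug/mL final), 20 min dark, signal read.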
JMJD2A Tudor: qHTS Assay for Inhibitors of JMJD2A-Tudor Domain. Lysine-specific demethylase 4A (Homo sapiens), O75164. AlphaScreen JMJD2A-Tudor / H3K4me3 peptide binding. Potency, µM (series often up to 114 µM), for the others: top-dose activity change, negative = inhibition, most hits filed as inhibitors. actives 4.4% (n = 390,000). AID 504339, 2011; further: on the % scale 0 is the no-effect control and ±100 the full control effect; nearly all actives have a fitted effect of over 50% in size
HP1b binding inh: HTS for Inhibitors of HP1-beta Chromodomain Interactions with Methylated Histone Tails. Chromobox protein homolog 1 (Homo sapiens), P83916. actives 0.56% (n = 390,000). Potency, µM (doses to about 114 µM), without a hit: at the highest dose activity change, negative = inhibition, actives largely listed as inhibitors. AlphaScreen HP1-beta / biotin-H3K9me3 peptide binding; further: nearly all actives have a fitted effect of over 70% in size
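AlphaScreen: HP1-beta (50 nM) preformed 30 min with biotin-H3(1-18)K9me3 peptide (50 nM) in PBS pH 7.4, 0.01% Tween-20. Compound added for 30 min at RT, then streptavidin donor/nickel chelate acceptor beads (10 ug/mL) for 30 min.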
Sfp PPTase inh: qHTS Assay for Inhibitors of Bacillus subtilis Sfp phosphopantetheinyl transferase (PPTase). 4'-phosphopantetheinyl transferase ffp (Bacillus subtilis), Q9F4F7. Biochemical Sfp PPTase activity, qHTS. actives 3.5% (n = 310,000). Potency, µM, inactives show largest response in the series, negative = inhibition, hits mostly inhibitors;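 further: the enzyme is Sfp with the accession as filed and its product quenches rhodamine fluorescence; 0% = enzyme reaction without inhibitor and -100% = no enzyme wells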
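Buffer: 50 mM Hepes-Na pH 7.6, 10 mM MgCl2, 0.01% Nonidet P-40, 0.01% BSA. Enzyme 15 nM, pre-exposed to compound 15 min; substrates then added and fluorescence change tracked over 30 min.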
L3MBTL1 block: qHTS Assay for the Inhibitors of L3MBTL1 | AlphaScreen L3MBTL1–H3K9me1 peptide binding | actives 0.66% (n = 230,000) | Potency, µM (top dose mostly 57.1 µM), inactives show at the top dose activity, negative = inhibition, usual class: inhibitors; further: on the % scale 0 is the no-effect control and ±100 the full control effect; nearly all actives have a fitted effect of over 60% in size
Target sequence (Q9Y468 whole entry, looked up): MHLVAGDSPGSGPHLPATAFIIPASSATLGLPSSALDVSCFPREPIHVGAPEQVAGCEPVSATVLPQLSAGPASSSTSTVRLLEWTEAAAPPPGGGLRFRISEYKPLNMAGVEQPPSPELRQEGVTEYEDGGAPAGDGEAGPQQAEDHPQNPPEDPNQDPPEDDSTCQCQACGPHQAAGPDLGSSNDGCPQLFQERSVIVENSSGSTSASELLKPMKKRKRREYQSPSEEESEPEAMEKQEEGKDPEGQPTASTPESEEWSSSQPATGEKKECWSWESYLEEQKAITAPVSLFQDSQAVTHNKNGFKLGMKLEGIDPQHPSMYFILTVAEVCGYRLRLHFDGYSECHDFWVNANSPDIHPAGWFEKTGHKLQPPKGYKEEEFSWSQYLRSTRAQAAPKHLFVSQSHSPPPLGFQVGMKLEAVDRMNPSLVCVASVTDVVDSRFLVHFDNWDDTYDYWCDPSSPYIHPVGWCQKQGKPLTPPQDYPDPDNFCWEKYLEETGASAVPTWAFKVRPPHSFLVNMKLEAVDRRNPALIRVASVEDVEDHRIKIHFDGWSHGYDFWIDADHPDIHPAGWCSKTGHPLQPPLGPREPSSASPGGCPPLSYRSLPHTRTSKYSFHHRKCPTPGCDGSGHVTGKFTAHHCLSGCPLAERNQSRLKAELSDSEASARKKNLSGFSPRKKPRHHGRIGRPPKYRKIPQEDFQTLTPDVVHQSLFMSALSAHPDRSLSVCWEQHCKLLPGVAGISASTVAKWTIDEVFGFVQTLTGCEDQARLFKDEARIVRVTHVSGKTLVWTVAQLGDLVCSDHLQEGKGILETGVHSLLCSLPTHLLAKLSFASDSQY
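AlphaScreen proximity signal between nickel-chelate acceptor and streptavidin donor beads (final 10 ug/mL) reports binding of 50 nM L3MBTL1 to 75 nM biotin-H3 K9me1 peptide; complex incubated with compounds 30 min at room temperature; cefsulodin titration as control.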
G9a inh: qHTS Assay for Inhibitors of Histone Lysine Methyltransferase G9a | Potency, µM (top dose mostly 102 µM), without a hit: top-dose activity, negative = inhibition, most hits filed as inhibitors | Histone-lysine N-methyltransferase EHMT2 (Homo sapiens), Q96KQ7 | actives 8.8% (n = 350,000) | G9a H3K9 monomethylation, AlphaScreen, 2 h; further: on the % scale 0 is the no-effect control and ±100 the full control effect; nearly all actives have a fitted effect of over 75% in size
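AlphaScreen read-out: biotin-H3K9 peptide (500 nM) methylation by 20 nM enzyme with 20 uM SAM, 2 h at room temperature after 15 min compound preincubation; anti-monomethyl H3K9 antibody plus donor/acceptor beads, 10 min dark.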
* marks the source's active call; other numbers are inactive results; ? = inconclusive; . = not tested or not shown; [ ] = another dose, or the depositor's remark. The call rests on the fitted dose curve; in most records, active means well fitted curve in the direction sought with a large enough effect; inconclusive means small, poorly fitted or top-dose-only effect, or another doubt; inactive means no such curve, though single readings can be large; an effect the other way counts as inactive or inconclusive. Potency means the concentration at half of the fitted maximal effect.

SMILES	BAZ2B inh	JMJD2A Tudor	HP1b binding inh	Sfp PPTase inh	L3MBTL1 block	G9a inh
CCN1CCN(c2ccc(S(=O)(=O)N3CCOCC3)cc2NC(=O)/C=C/c2ccc(C)cc2)CC1	1.6%	-30.4%	-10.0%	.	-0.2%	15.6%[0.501 µM]
Cn1c(C(=O)NCCN2CCCCCC2)cc2c(=O)n(C)c3ccccc3c21	?	-30.7%	41.8%	-24.7%	.	35.5µM*
CCn1c(CN2CCN(c3ccc(Cl)cc3)CC2)nc2ccccc21	?	?	13.8%	-13.3%	-9.8%	27.4%[59 µM]
Cc1nn(-c2ccccc2)c2c1cc1c(=O)n(C)c(=O)nc-1n2-c1cccc(Cl)c1	.	8.3%	69.2%	.	.	8.0%[59 µM]
CC(C)N1CCc2c(sc(NC(=O)c3ccc(S(=O)(=O)N4CCOCC4)cc3)c2C#N)C1	-4.0%	-15.6%	15.0%	-17.2%	-14.4%	31.6µM*
Cc1ccccc1CSCC(=O)NC(=O)NCc1ccco1	-98.7%	44.7µM*	?	7.7%	?	44.7µM*
Cc1cccc(Nc2c([N+](=O)[O-])c(=O)n(C)c3ccccc23)c1	?	50.1µM*	-9.2%	5.5%	-10.7%	-13.6%[59 µM]
CCn1c(C)c(C)c2cc(C(=O)NCCc3ccc(C)cc3)ccc21	-30.3%	?	10.8%	.	.	?
CCOc1cc(CNC(=O)c2ccc(Cn3c(=O)c4cccn4c4cccnc43)cc2)ccc1OC	-12.3%	-16.5%	1.9%	.	.	-2.3%[59 µM]
O=C1C(=O)N(CC2CCCO2)C(c2ccccc2[N+](=O)[O-])/C1=C(/O)c1ccccc1 (stereo not given)	?	-30.6%	14.1%	?	9.5%	31.6µM*
O=C(NCc1ccccc1)C(=O)Nc1nccs1	-15.5%	?	32.0%	-13.4%	27.5%	12.6µM*
CC1=NNC(=O)C1CC(=O)N/N=C/C(Br)=C/c1ccccc1 (stereo not given)	-6.1%	-5.8%	40.7%	-16.1%	.	-2.0%
O=C(NCc1ccco1)C1CCN(c2nc3ccccc3n2Cc2ccc(F)cc2)CC1	?	?	-6.4%	-7.9%	.	79.4µM*
COc1cccc(CN2CCN(Cc3cc(OC)c(OC)c(OC)c3)CC2)c1OC	56.2µM*	7.94µM*	?	-19.9%	-2.4%	2.82µM*
O=C(CSc1nc(-c2ccccc2)nc2c1Cc1ccccc1O2)N1CCCCC1	-21.8%	-7.6%	45.9%	.	.	6.4%[59 µM]
CC1(C(=O)CSc2nc3ccccc3s2)CCC(=O)O1 (stereo not given)	?	39.8µM*	37.0%	?	-4.5%	1.7%[12.7 µM]
Oc1ccc2ccccc2c1C=Nc1ccccc1-c1nc2ccccc2[nH]1	2.1%	?	?	4.4%	.	7.08µM*
O=[N+]([O-])c1cccnc1N1CCC(c2cc(-c3ccc(Cl)cc3)n[nH]2)CC1	50.1µM*	25.1µM*	?	?	.	8.91µM*
O=C1CSC(=S)N1N1C(=O)c2cccc([N+](=O)[O-])c2C1=O	?	.	.	0.708µM*	.	6.31µM*
CCOc1ccc(-c2nc(CSc3nnc(N)s3)cs2)cc1	-5.5%	1.4%	10.2%	10.1%	.	-4.4%[12.7 µM]
Oc1c(CN2CCOCC2)cc(-c2ccccc2)cc1CN1CCOCC1	-37.2%	-24.9%	21.1%	9.9%	-4.8%	0.2%
O=C(CN1CCC(C(=O)c2ccc(F)cc2)CC1)Nc1ccc(F)cc1	-2.1%	-8.8%	38.1%	13.0%	0.8%	7.8%[59 µM]
Cc1cccc(Oc2ccc(NC(=O)c3ccccc3C(=O)O)cc2)c1C	?	-21.3%	27.2%	2.6%	-29.8%	?
CC(=O)OCC(=O)[C@@]1(OC(C)=O)[C@H](C)C[C@H]2[C@@H]3C[C@H](F)C4=CC(=O)C=C[C@@]4(C)[C@]3(F)[C@H](O)C[C@@]21C	.	.	.	22.1%	.	17.4%[21.5 µM]
CCOc1ccc(NC(=O)C2CCN(S(=O)(=O)c3c(C)noc3/C=C/c3c(C)cc(C)cc3C)CC2)cc1	-3.0%	-14.7%	15.2%[57 µM]	.	.	8.4%[59 µM]
SMILES	BAZ2B inh	JMJD2A Tudor	HP1b binding inh	Sfp PPTase inh	L3MBTL1 block	G9a inh
CCCc1c(C(=O)OCC)nnc2c(-c3ccccc3)c(C)nn12	-20.6%	-7.8%	34.7%	.	.	7.5%[59 µM]
COC(=O)CCN1CCC2CC1c1cc(Cl)ccc12 (stereo not given)	.	-8.2%	29.0%	.	.	.
Cc1ccc(CNc2ccc(O)cc2)cc1	31.6µM*	50.1µM*	-73.1%	?	25.1µM*	?
O=C(CN1CCCCCC1)N/N=C/c1cccc(Cl)c1Cl	56.2µM*	10µM*	?	-20.4%	-0.2%	?
CN=c1scc(C)n1/N=C/c1cc(Br)c(O)c(Br)c1	35.5µM*	?	-9.8%	-20.7%	-21.8%	11.2µM*
O=C(N/N=C/c1ccccn1)C(=O)N1CCCCCC1	-8.0%	-25.7%	27.9%	44.7µM*	13.2%	?
CCc1cccc(NC(=O)CSc2ncccc2C(=O)Oc2ccccc2Cl)c1	-17.0%	-12.3%	39.7%	.	.	?
CCC(C)n1c(/C=C/c2ccccc2)nc2ccccc21 (stereo not given)	95.1%	77.3%	96.5%	7.4%	50.5%	77.3%[59 µM]
COc1ccc(C(=O)Nc2ccccc2C(=O)NC(C)C)cc1OC	-0.4%	50.1µM*	3.5%	25.3%	.	5.6%[59 µM]
Fc1ccc(-c2nc3n(c2-c2ccncc2)CCS3)cc1	.	.	.	-4.4%	.	.
CCOC(=O)c1c(-c2ccccc2)csc1NC(=O)c1cc(-c2ccc(Br)cc2)on1	-26.7%	-6.1%	?	.	.	6.31µM*
Cc1cc(C(=O)NN=C2CCCCC2)c2ccccc2n1	-6.3%	7.0%	36.8%	16.4%	4.5%	18.5%[59 µM]
Cc1ccc2nc3nc4ccc[nH]c4cc3c2c1	.	.	.	-5.0%	.	.
Cc1ccc[n+](C(C(=S)NCc2ccco2)=C([O-])c2ccccc2Cl)c1	.	-16.7%	14.2%	.	.	.
COc1ccc(CCNC(=O)CSCc2ccc([N+](=O)[O-])cc2)cc1OC	-5.9%	20µM*	?	0.8%	3.2%	5.1%
